CHX counter – affects cycloheximide protein synthesis inhibition readout, counter-screen; cell reporter, cycloheximide protein synthesis inhibition counterscreen; max response, %; 300,000 compounds, 12% hits; AID 2314; in the data active = max response mostly above about 13%, no sharp cut-off; inactive = mostly below about 14%; also: read at 38.3 µM for the half of the compounds with a filed dose; 0% is about no effect
Shiga inhibitor – blocks Shiga toxin action in Vero cells; inhibition, % at 38.7 µM; Vero cells, Shiga toxin protein synthesis inhibition reporter; AID 2315; 290,000 compounds, 9.2% hits; in the data active = inhibition mostly above about 28%, no sharp cut-off; inactive = mostly below about 43%; also: 0% is about no effect
FBPA Giardia inh – inhibitors of Giardia lamblia fructose-1,6-bisphosphate aldolase; A8B2U2; purified Giardia FBPA; Potency, µM (series often up to 59.6 µM), for the others: at the top dose activity, negative = inhibition, usual class: inhibitors; 290,000 compounds, 0.71% hits; also: potency is read from the fitted curve at half-maximal effect; % is scaled to controls: 0 for no effect and ±100 for the full control effect; nearly all actives have a fitted effect of over 55% in size
Target sequence (A8B2U2 whole entry, looked up): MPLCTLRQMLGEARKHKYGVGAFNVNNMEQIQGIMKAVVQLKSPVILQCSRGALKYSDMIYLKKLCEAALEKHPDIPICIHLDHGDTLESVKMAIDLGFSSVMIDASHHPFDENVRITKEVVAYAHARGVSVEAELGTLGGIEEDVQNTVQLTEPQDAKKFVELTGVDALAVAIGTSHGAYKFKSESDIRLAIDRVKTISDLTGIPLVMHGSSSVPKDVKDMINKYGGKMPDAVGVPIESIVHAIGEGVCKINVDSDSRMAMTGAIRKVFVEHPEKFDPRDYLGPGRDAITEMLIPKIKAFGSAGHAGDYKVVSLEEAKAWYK
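40 nM FBPA preincubated 10 min at RT with compound (up to 57.5 uM final), then substrate plus GAPDH/TPI/NAD/arsenate coupling and diaphorase/resazurin added. Fluorescence read after 20 min at RT, 525/598 nm.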
TbPYK inhibitor – inhibitors of Trypanosoma brucei pyruvate kinase. Q57TT1. TbPYK enzyme, Kinase-Glo Plus ATP luminescence, 45 min. Potency, µM (top dose mostly 76.8 µM), without a hit: at the highest dose activity, negative = inhibition, hits mostly inhibitors. 410,000 compounds, 0.12% hits. AID 624173; also: potency is read from the fitted curve at half-maximal effect; % is scaled to controls: 0 for no effect and ±100 for the full control effect; nearly all actives have a fitted effect of over 50% in size
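Luminescent Kinase-Glo Plus end-point after 45 min room-temperature reaction of T. brucei pyruvate kinase started with 130 uM ADP (final). Buffer TEA 50 mM pH 7.2 with KCl, MgCl2, BSA, Tween-20; titration-based qHTS with fitted concentration-effect curves.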
RE007 growth inh – less growth of the S. pombe RE007 Vpr strain | Potency, µM (doses to about 92.2 µM), for inactives: top-dose activity change, negative = less growth, most hits filed as inhibitors | 360,000 compounds, 0.21% hits | S. pombe RE007 Vpr strain, BacTiter-Glo ATP luminescence, 24 h | AID 651644; active = well fitted falling curve with a large enough effect; inconclusive = small, poorly fitted or top-dose-only effect; inactive = no such curve, though single readings can be large or run the other way; also: potency is read from the fitted curve at half-maximal effect; % is scaled to controls: 0 for no effect and ±100 for the full control effect; nearly all actives have a fitted effect of over 50% in size
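Fission yeast RE007 carrying one integrated HIV-1 vpr copy, seeded at OD 0.01 in PMG+AL medium with 23 nL pinned compound. Grown 24 h at 30 degrees; viability read by BacTiter-Glo luminescence after 5 min.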
LmPK inhibitor – LmPK (Leishmania mexicana) enzyme inhibition; purified LmPK, Kinase-Glo ATP luminescence, 1 h; Potency, µM (top dose mostly 57.5 µM), without a hit: at the top dose activity change, negative = inhibition, actives largely listed as inhibitors; Q27686; 290,000 compounds, 0.37% hits; also: potency is read from the fitted curve at half-maximal effect; % is scaled to controls: 0 for no effect and ±100 for the full control effect
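0.1 nM LmPK, 0.5 mM PEP, 0.1 mM ADP; 50 mM imidazole pH 7.2, 7 mM MgCl2, 50 mM KCl; 1 h RT. Kinase-Glo luminescence readout, normalized to no-enzyme (full inhibition) and uninhibited wells.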
Numbers without * were called inactive; ? = inconclusive; nt = no result shown; + = active, no number; [ ] = dose if it differs, or a comment. The full list was thinned out, with hits kept by preference. Unless noted, calls follow the shape of the dose curve; as a rule, active = well fitted curve in the direction sought with a large enough effect; inconclusive = small, poorly fitted or top-dose-only effect, or another doubt; inactive = no such curve, though single readings can be large; an effect the other way counts as inactive or inconclusive.

SMILES	CHX counter	Shiga inhibitor	FBPA Giardia inh	TbPYK inhibitor	RE007 growth inh	LmPK inhibitor
Cc1cccc(CN2C(=O)N/C(=C/c3ccc(C)s3)C2=O)c1	23*	47	0%	?	3%	7%
Cc1csc(NC(=O)Cc2ccccc2Cl)n1	40*	110*	-10%	4%	-17%	-2%
Cc1cc(Br)cc2c1N(Cc1ccccc1OC(C)C)C(=O)C2=O	nt	nt	nt	3%	nt	nt
O=c1oc2ccc(Cl)cc2nc1/C=C(\O)c1ccco1	25*	41*	?	-5%	-11%	0%
Cc1c(Cl)c(-c2n[nH]c(=S)n2-c2ccccc2)nn1C	-5	-6	-8%	2.8µM*	-1%	-12%
O=C(COC(=O)COc1ccccc1[N+](=O)[O-])Nc1ccc2c(c1)OCO2	nt	nt	nt	0%	-17%	nt
N=C1S/C(=C\c2cn[nH]c2-c2ccc(F)cc2)C(=O)N1c1ccccc1F	20*	-3	5%	1%	-10%	3%
Cc1ccc(SCC(=O)O/N=C(\N)c2cccc([N+](=O)[O-])c2)cc1	-1	-13	-1%	4%	2%	-3%
Cc1cccc(NC(=S)NNC(=O)c2ccccc2Br)c1	20*	78*	26%	-16%	23%	-5%
CCc1ccc(-c2cnc3ccccc3n2)cc1NC(=O)CNC(=O)c1ccccc1	37*	105*	-9%	-4%	6%	-8%
CC(C)CN(C(=O)c1ccco1)c1nc2ccccc2s1	+	43	-8%	-1%	-12%	2%
CC(=O)Nc1cccc(NC(=O)CSc2nc(C)c(C)c(C)c2C#N)c1	11*	-2	-6%	?	12%	12%
COc1cc2c(cc1OC)C(c1ccc(Cl)cc1)N(c1cccc(C#N)c1)C(=O)C2 (stereo unspecified)	nt	nt	nt	-2%	nt	nt
CC(C)N1CCN(Cc2coc3ccccc3c2=O)CC1CCO (stereo unspecified)	17*	24	0%	-2%	29%	-3%
Cc1cc(C(=O)CSc2n[nH]c(-c3ccccc3F)n2)c(C)n1Cc1cccs1	17*	39	-3%	-8%	10%	7%
COc1ccc(NC(=O)c2ccco2)cn1	11	28	-1%	-7%	-9%	4%
COc1cccc(/C=N/NC(=O)c2cccs2)c1	47*	127*	-6%	-8%	-9%	-21%
COc1cccc(/C=C2/SC(=O)N(C)C2=O)c1OCc1ccc(C(=O)O)cc1	9	-5	14%	-3%	4%	15%
Cc1ccc2oc(-c3ccc(NC(=O)c4cccnc4)cc3)nc2c1	70*	62*	3%	-1%	22%	5%
O=C(CSc1nnc(-c2ccccc2)o1)NC1CC1	nt	nt	nt	-3%	11%	nt
COC(=O)c1c(C)[nH]c(C)c1-c1ccccc1Cl	6	21	-7%	-9%	4%	3%
Cc1ccc(NC(=O)c2cc(=O)c3ccccc3o2)cc1	29*	125	-1%	-10%	-4%	3%
Cc1ccc(C(=O)N/N=C/c2c[nH]c3ccccc23)o1	23*	74*	2%	-1%	-1%	5%
O=C(Nc1ccc(Cl)cc1)C1=Cc2ccccc2OC1	83*	68*	-16%	-9%	-11%	-2%
COc1cccc(NC(=O)Nc2ccc3snnc3c2)c1	nt	nt	nt	-7%	nt	nt
SMILES	CHX counter	Shiga inhibitor	FBPA Giardia inh	TbPYK inhibitor	RE007 growth inh	LmPK inhibitor
CC(=O)c1cnc(SCc2ccc(Cl)cc2)nc1C	11	30	0%	5%	-14%	-2%
COc1ccc(NC(=O)c2cccc(Oc3ccccc3)c2)cn1	33*	81*	5%	1%	-8%	10%
CC(=O)NC(=S)NNC(=O)COc1ccc(Br)cc1	21*	32	-8%	-23%	30%	26%
O=C(OCc1ccc(Cl)cc1)c1cccnc1Cl	18*	55	-2%	4%	-5%	-4%
CSc1ccc(CNC(=O)C2CCN(c3nnc(-n4cccc4CNc4ccc(C)cc4)s3)CC2)cc1	nt	nt	nt	2%	nt	nt
O=C(NCc1ccccc1)c1cccc(COc2cccc(Cl)c2)c1	-2	4	0%	7%	?	0%
COc1ccc(-n2c(C)cc(C(=O)CN3CCC(C)CC3)c2C)cc1	37*	63	0%	10%	21%	-4%
Cc1ccc(CNC(=O)c2ccc(Cn3cc(-c4ccc(C)cc4)nc3-c3ccncc3)cc2)cc1	41*	42*	3%	-2%	4%	-2%
COC(=O)[C@H]1Cc2c([nH]c3ccccc23)CN1C(=O)COc1ccc2c(C)cc(=O)oc2c1	nt	nt	-3%	nt	nt	nt
c1coc(-c2nnc(SCc3nc4ccccc4[nH]3)o2)c1	8	18	-26%	-6%	14%	-1%
S=c1[nH]cc(-c2ccc(Cl)cc2)n1Cc1ccccc1	14*	13	7%	3%	-6%	-9%
CCN(CC)C(=O)c1cc2c(=O)n3cccc(C)c3nc2s1	27*	42	6%	-5%	-18%	-3%
O=C(Nc1ccccc1)n1ccc(-c2ccc(-n3ccnc3)cc2)n1	43*	40*	-5%	nt	nt	3%
CCc1ccccc1NC(=O)CNC(=O)c1n[nH]c(=O)c2ccccc12	nt	nt	nt	-2%	-7%	nt
COc1ccc(CN(C(=O)Nc2cc(C)ccc2C)C2CCN(C(C)=O)CC2)cc1	nt	nt	nt	1%	nt	nt
COc1ccc(S(=O)(=O)c2cn(C)c3cc(N4CCCCCC4)c(F)cc3c2=O)cc1	nt	nt	nt	-5%	nt	nt
CN(C)c1ccc(/C=C(\C#N)C(=O)NCc2ccco2)cc1	50*	85*	-3%	nt	nt	-6%
Cc1nnc(SCC(=O)Nc2nc3c(s2)CC(C)CC3)s1 (stereo unspecified)	37*	60*	-14%	3%	11%	1%
Cc1cccc(-c2nc(SCC(=O)N(C)c3ccccc3)c3c(=O)n(C)c(=O)n(C)c3n2)c1	nt	nt	nt	-10%	nt	nt
Cc1ccc2nc(-c3ccsc3)c(NC3CCCC3)n2c1	29	51*	-4%	-1%	-27%	0%
CN(C)C(=O)c1ccc(-c2ccc3ncnc(NCc4ccccc4)c3c2)cc1	nt	nt	3%	nt	nt	nt
Cc1cccc(C)c1NC(=O)CN(C)C(=O)Cc1cccc(C(F)(F)F)c1	21	31*	11%	-4%	12%	4%
O=c1c2ccccc2oc2cc(NCCCN3CCOCC3)ccc12	40*	35*	2%	-6%	-4%	0%
O=C(Nc1cccc(NC(=O)c2ccc3c(c2)OCO3)c1)c1ccccc1	24*	48	1%	-1%	-2%	-3%

Screening data (PubChem BioAssay)
